# SARS PLpro yeast – inhibitors of SARS-CoV papain-like protease in yeast. S. cerevisiae expressing SARS-CoV PLpro, growth rescue. Potency, µM (top dose mostly 32.9 µM), for inactives: at the top dose activity, positive = growth rescue, usual class: activators. 0.19% of 330,000 active. AID 485353; calls by dose curve; further: 0% is about no effect; nearly all actives have a fitted effect of over 55% in size
# Giardia FBPA inh-1 – Giardia lamblia aldolase inhibition; AID 2451; 0.71% of 290,000 active; purified Giardia FBPA; Potency, µM (highest dose often 59.6 µM), for the others: top-dose activity, negative = inhibition, hits mostly inhibitors; further: on the % scale 0 is the no-effect control and ±100 the full control effect; nearly all actives have a fitted effect of over 55% in size
# Target sequence (A8B2U2 whole entry, looked up): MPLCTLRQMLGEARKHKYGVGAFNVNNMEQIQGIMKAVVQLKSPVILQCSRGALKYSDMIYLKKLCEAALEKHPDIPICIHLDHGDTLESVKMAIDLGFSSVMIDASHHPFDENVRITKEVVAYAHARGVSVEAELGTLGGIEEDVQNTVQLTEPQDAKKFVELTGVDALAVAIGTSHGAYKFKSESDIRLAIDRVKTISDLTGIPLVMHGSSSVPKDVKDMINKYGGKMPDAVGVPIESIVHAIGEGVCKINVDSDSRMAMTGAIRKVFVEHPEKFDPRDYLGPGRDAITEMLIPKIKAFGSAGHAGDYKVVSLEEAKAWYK
#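 40 nM FBPA preincubated 10 min at RT with compound (up to 57.5 uM final), then substrate plus GAPDH/TPI/NAD/arsenate coupling and diaphorase/resazurin added. Fluorescence read after 20 min at RT, 525/598 nm.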
# TbPYK inhibitor – blocks Trypanosoma brucei pyruvate kinase. Q57TT1. TbPYK enzyme, Kinase-Glo Plus ATP luminescence, 45 min. Potency, µM (highest dose often 76.8 µM), for the others: at the top dose activity, negative = inhibition, most hits filed as inhibitors. 0.12% of 410,000 active. AID 624173; further: on the % scale 0 is the no-effect control and ±100 the full control effect; nearly all actives have a fitted effect of over 50% in size
#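 TbPYK + substrate in 50 mM TEA pH 7.2, 100 mM KCl, 10 mM MgCl2, 0.05% BSA, 0.01% Tween-20; cpd pinned; ADP 130 uM final; 45 min RT; Kinase-Glo Plus 10 min; luminescence endpoint.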
# RE007 growth inh – less growth of the S. pombe RE007 Vpr strain; S. pombe RE007 Vpr strain, BacTiter-Glo ATP luminescence, 24 h; Potency, µM (doses to about 92.2 µM), inactives show top-dose activity change, negative = less growth, most hits filed as inhibitors; 0.21% of 360,000 active; AID 651644; active means well fitted falling curve with a large enough effect; inconclusive means small, poorly fitted or top-dose-only effect; inactive means no such curve, though single readings can be large or run the other way; further: on the % scale 0 is the no-effect control and ±100 the full control effect; nearly all actives have a fitted effect of over 50% in size
#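 Fission yeast RE007 carrying one integrated HIV-1 vpr copy, seeded at OD 0.01 in PMG+AL medium with 23 nL pinned compound. Grown 24 h at 30 degrees; viability read by BacTiter-Glo luminescence after 5 min.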
# LmPK inh – LmPK (Leishmania mexicana) enzyme inhibition; Potency, µM (doses to about 57.5 µM), for the others: at the highest dose activity change, negative = inhibition, usual class: inhibitors; Q27686; 0.37% of 290,000 active; purified LmPK, Kinase-Glo ATP luminescence, 1 h; further: on the % scale 0 is the no-effect control and ±100 the full control effect
#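 In 50 mM imidazole pH 7.2 with 7 mM MgCl2, LmPK (0.1 nM) turned over PEP (0.5 mM) and ADP (0.1 mM) for 1 h at room temperature. Luciferase read-out of ATP.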
# Giardia growth – inhibitors of Giardia lamblia growth; shares compounds with Giardia FBPA inh-1; 5% of 1,500 active; Potency, µM (highest dose often 57.5 µM), for the others: at the top dose activity change, negative = inhibition, most hits filed as inhibitors; Giardia lamblia trophozoite growth inhibition;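 further: trophozoites exposed to compound for 48 h at 37 °C; on the % scale 0 is the no-effect control and ±100 the full control effect; nearly all actives have a fitted effect of over 70% in size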
# Mammalian tox – counter-screen for Giardia aldolase inhibitors: mammalian cell toxicity; shares compounds with Giardia FBPA inh-1; mammalian cell viability counter-screen, qHTS; Potency, µM (doses to about 57.5 µM), for inactives: top-dose viability change, negative = toxicity, hits mostly inhibitors; 4% of 1,500 active; AID 2786;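 further: Chinese hamster ovary cells used as mammalian cytotoxicity surrogate; viability measured as cellular ATP by luminescence; compound exposure lasted 48 h before reading; on the % scale 0 is the no-effect control and ±100 the full control effect; nearly all actives have a fitted effect of over 60% in size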
# Giardia FBPA inh-2 – confirmation of Giardia fructose-bisphosphate aldolase inhibitors. 5% of 1,500 active. purified Giardia aldolase enzyme activity, qHTS. shares compounds with Giardia FBPA inh-1. Potency, µM (doses to about 57.5 µM), inactives show at the highest dose activity change, negative = inhibition, actives largely listed as inhibitors; further: on the % scale 0 is the no-effect control and ±100 the full control effect; nearly all actives have a fitted effect of over 45% in size
# Rabbit aldolase – selectivity test for Giardia aldolase inhibitors: rabbit aldolase; shares compounds with Giardia FBPA inh-1; Rabbit muscle FBPA enzyme inhibition, selectivity counter-screen; Potency, µM (series often up to 57.5 µM), for the others: top-dose activity, negative = inhibition, hits mostly inhibitors; 4% of 1,500 active; AID 2794; further: on the % scale 0 is the no-effect control and ±100 the full control effect; nearly all actives have a fitted effect of over 60% in size
# GAPDH coupling – counter-screen for Giardia aldolase inhibitors: GAPDH coupling enzyme; AID 2795; 6% of 1,500 active; GAPDH coupling enzyme counterscreen, biochemical, qHTS; Potency, µM (doses to about 57.5 µM), without a hit: at the highest dose activity change, negative = inhibition, hits mostly inhibitors; shares compounds with Giardia FBPA inh-1; further: on the % scale 0 is the no-effect control and ±100 the full control effect; nearly all actives have a fitted effect of over 55% in size
# Active calls of the source: *; u = inconclusive; x = no result shown; [ ] = remark or other dose. Hits are enriched below; roughly 1.1% of the tested compounds scored in any of these assays. Unless noted, the call rests on the fitted dose curve; in most records, active means well fitted curve in the direction sought with a large enough effect; inconclusive means small, poorly fitted or top-dose-only effect, or another doubt; inactive means no such curve, though single readings can be large; an effect the other way counts as inactive or inconclusive. Potency means the concentration at half of the fitted maximal effect.
SMILES,SARS PLpro yeast,Giardia FBPA inh-1,TbPYK inhibitor,RE007 growth inh,LmPK inh,Giardia growth,Mammalian tox,Giardia FBPA inh-2,Rabbit aldolase,GAPDH coupling
O=C(Nc1ncccn1)c1cc([N+](=O)[O-])cc([N+](=O)[O-])c1,-19.4%,-6.9%,-5.2%,4.2%,-3.7%,x,x,x,x,x
O=C(/C=C\Nc1ccc2c(c1)OCO2)c1ccc(Cl)s1,-0.4%,-5.7%,2.2%,-9.8%,-10.7%,x,x,x,x,x
O=C(NCCn1cc(SCc2ccc(F)cc2)c2ccccc21)c1cccs1,x,x,-0.3%,x,x,x,x,x,x,x
Cc1cccc(OCC(=O)Nc2ccc(Cl)c(-c3nc4ccccc4[nH]3)c2)c1,x,x,-3.9%,x,x,x,x,x,x,x
Cc1cc(C)cc(NC(=O)C(NCC2CCCO2)c2ccccc2)c1 (stereo unspecified),6.9%,15.8µM*,29.7%,-5.8%,-2.5%,-15.7%[10.4 µM],7.7%,-0.6%,6.1%,8.3%
COc1ccc(CNc2nc(-c3ccc(C(=O)N(C)C)cc3)nc3ccccc23)c(OC)c1,x,-14.2%,x,x,x,x,x,x,x,x
CN1/C(=C\C(=O)CSc2cccc[n+]2[O-])C(C)(C)c2ccccc21,u,11.2µM*,1.0%,8.2%,3.4%,-20.6%,24.2%,-2.6%,7.5%,2.5%
CCc1ccc(OCCn2ccnc2)cc1,-5.0%,25.1µM*,23.8%,2.0%,-10.9%,u,-5.0%,6.0%,5.9%,7.4%
CCN(Cc1nc2ccccc2c(=O)[nH]1)Cc1nc2ccsc2c(=O)[nH]1,-3.3%,0.792µM*,0.8%,-7.9%,9.0%,8.3%[38.3 µM],-26.5%,-13.4%,-22.1%,u
COc1ccc(OCCN(C)CC(=O)Nc2c(C)cccc2C)cc1,0.4%,14.1µM*,3.8%,-3.3%,-3.4%,-9.6%[10.4 µM],11.2%,6.0%,1.2%,11.0%
COc1ccc(Br)cc1CN1CCN(C(=O)c2ccco2)CC1,2.1%,28.2µM*,0.7%,56.9%,1.4%,u,-7.4%,2.1%,0.5%,-3.9%
CN(CCOc1ccccc1)CC(=O)Nc1ccc(Cl)c(S(=O)(=O)N(C)C)c1,2.0%,15.8µM*,7.3%,-9.2%,-5.1%,-16.2%[10.4 µM],-1.8%,-4.9%,-1.1%,8.9%
CCc1ccc(-n2c(C)nnc2SCc2nc(-c3ccc(OC)cc3)no2)cc1,x,x,-3.3%,x,x,x,x,x,x,x
C[C@@H]1[C@H](O)[C@@H](C)C=CC=CCCC=CC=CC=CC=C[C@H](O[C@H]2O[C@@H](C)[C@H](O)[C@@H](N)[C@@H]2O)CC2O[C@](O)(C[C@@H](O)[C@H](O)CC[C@@H](O)C[C@@H](O)C[C@@H](O)CC(=O)O[C@H]1C)C[C@H](O)[C@H]2C(=O)O,x,x,-0.3%,x,x,x,x,x,x,x
COc1ccc(-c2nc3ccccc3s2)cc1NC(=O)c1cccc([N+](=O)[O-])c1C,x,x,-8.9%,x,x,x,x,x,x,x
O=C(Nc1nc(-c2ccccc2)cs1)C1COc2ccccc2O1 (stereo unspecified),-3.5%,-1.4%,-6.6%,u,0.7%,x,x,x,x,x
C/C(=N/Nc1nc(C)c(C)s1)c1cccc([N+](=O)[O-])c1,21.8%,31.6µM*,-15.8%,0.7%,-4.4%,3.9%[10.4 µM],-11.5%,-3.6%,5.9%,-11.0%
Cn1c(SCC(=O)N/N=C/c2cccs2)nc2ccccc21,2.0%,-17.3%,3.2%,4.2%,-3.3%,x,x,x,x,x
